The panel holds about 83,000 compounds, 20% with a hit somewhere; the sample as a whole holds those more often.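 Negative percent growth values reflect cell death: -40 means 40% of the cells present at the start died, and -100 means all died.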 Unmarked numbers belong to inactive results. The source made the active and inactive calls. Rule for the calls: active = growth percent below 10; inactive = the rest.
Tests used:
Assay in all cases: NCI-60 one-dose screen, 48 h (100 = growth as untreated, 0 = no growth, -100 = all killed)
Conditions in all cases: 10 µM unless noted
[1] = test system: DU-145 prostate
[2] = test system: K-562 leukemia
[3] = test system: MALME-3M melanoma
[4] = test system: MDA-MB-231 breast
[5] = test system: RXF 393 renal
[6] = test system: SF-268 CNS
[7] = test system: SF-295 CNS
[8] = test system: SF-539 CNS
[9] = test system: UACC-257 melanoma
[10] = test system: M14 melanoma
[11] = test system: HCT-15 colon
[12] = test system: HT29 colon
[13] = test system: SNB-75 CNS
[14] = test system: SNB-19 CNS
[15] = test system: U251 CNS
[16] = test system: PC-3 prostate
[17] = test system: SK-MEL-5 melanoma
[18] = test system: UACC-62 melanoma
[19] = test system: LOX IMVI melanoma
[20] = test system: SK-MEL-28 melanoma

COc1ccc(/C=N/NC(=O)c2c(N)nn(C)c2Nc2ccccc2)cc1Oc1ccccc1
growth [1]: 101% | growth [2]: 88% | growth [3]: 91.1% | growth [4]: 94.9% | growth [5]: 87.1% | growth [6]: 94% | growth [7]: 90.4% | growth [8]: 95.7% | growth [9]: 96.9% | growth [10]: 101% | growth [11]: 87.7% | growth [12]: 110% | growth [13]: 88.2% | growth [14]: 88.4% | growth [15]: 93.6% | growth [16]: 74.9% | growth [17]: 93.8% | growth [18]: 83.8% | growth [19]: 95.3% | growth [20]: 102%

COc1cc2cc(Oc3ccc(NC(=O)Nc4ccc(F)c(C(F)(F)F)c4)cc3)c(C)nc2cc1OCCN(C)C
growth [1]: 106% | growth [2]: 3.63% (active) | growth [3]: 92.7% | growth [4]: 103% | growth [5]: 76.5% | growth [6]: 98.5% | growth [7]: 104% | growth [8]: 102% | growth [9]: 105% | growth [10]: 95.7% | growth [11]: 29.2% | growth [12]: 66.5% | growth [13]: 98.8% | growth [14]: 99.8% | growth [15]: 100% | growth [16]: 92% | growth [17]: 90.9% | growth [18]: 106% | growth [19]: 54% | growth [20]: 81%

N#Cc1nc(-c2ccccc2)oc1N1CCC(C2(C(F)(F)F)N=N2)CC1
growth [1]: 103% | growth [2]: 90% | growth [3]: 102% | growth [4]: 93.8% | growth [5]: 99.4% | growth [6]: 101% | growth [7]: 101% | growth [8]: 99.2% | growth [9]: 102% | growth [10]: 102% | growth [11]: 102% | growth [12]: 102% | growth [13]: 98.7% | growth [14]: 102% | growth [15]: 97.5% | growth [16]: 97% | growth [18]: 93.4% | growth [19]: 97.1% | growth [20]: 119%

COc1ccccc1/C=C/C(=O)c1nnn(-c2ccc(F)cc2)c1C
growth [1]: 3.67% (active) | growth [2]: 8.81% (active) | growth [3]: 70.6% | growth [4]: 65.6% | growth [5]: 40.7% | growth [6]: 66.2% | growth [7]: 64.3% | growth [8]: 20.7% | growth [9]: 71.3% | growth [10]: 62.3% | growth [11]: 22.9% | growth [12]: 4.8% (active) | growth [13]: 40.6% | growth [14]: 63.2% | growth [15]: 36.3% | growth [16]: 68.9% | growth [18]: 59.4% | growth [19]: 2.13% (active) | growth [20]: 75.2%

CSc1ccc(C(=NNS(=O)(=O)c2ccc(C)cc2)c2ccc(Cl)cc2)cc1
growth [1]: 108% | growth [2]: 94.6% | growth [3]: 89.9% | growth [4]: 104% | growth [5]: 101% | growth [6]: 95.3% | growth [7]: 96.9% | growth [8]: 102% | growth [9]: 100% | growth [10]: 103% | growth [11]: 101% | growth [12]: 99.8% | growth [13]: 85.4% | growth [14]: 105% | growth [15]: 103% | growth [16]: 86.4% | growth [18]: 90.1% | growth [19]: 106% | growth [20]: 102%

O=C(NNc1nc2cc(F)cc(F)c2n2cccc12)c1cccnn1
growth [1]: 20.8% | growth [2]: 12.8% | growth [3]: 21.4% | growth [4]: 30.2% | growth [5]: 22.3% | growth [6]: 12% | growth [7]: 9.98% (active) | growth [8]: 3.8% (active) | growth [9]: 3.33% (active) | growth [10]: 7.06% (active) | growth [11]: 27.9% | growth [12]: 30.2% | growth [13]: 24.5% | growth [14]: 21.6% | growth [15]: 15.3% | growth [16]: 30.7% | growth [17]: -31.3% (active) | growth [18]: 9.53% (active) | growth [19]: 6.98% (active) | growth [20]: 23.9%

CC(=O)Nc1ccccc1-c1nc2ccccc2s1
growth [1]: 110% | growth [2]: 113% | growth [3]: 106% | growth [4]: 99.2% | growth [5]: 103% | growth [6]: 101% | growth [7]: 103% | growth [8]: 100% | growth [9]: 107% | growth [10]: 103% | growth [11]: 96.7% | growth [12]: 105% | growth [13]: 69.8% | growth [14]: 94.6% | growth [15]: 108% | growth [16]: 102% | growth [18]: 94.3% | growth [19]: 97.3% | growth [20]: 112%

O=C1[C@@H]2Cc3c([nH]c4ccccc34)[C@H](c3ccc(Cl)cc3)N2C(=O)CN1C1CCN(Cc2ccccc2)CC1
growth [1]: 56.1% | growth [2]: 9.57% (active) | growth [3]: 74.5% | growth [4]: 68.6% | growth [5]: 57.6% | growth [6]: 50.5% | growth [7]: 70.6% | growth [8]: 77.6% | growth [9]: 61.4% | growth [10]: 27.9% | growth [11]: 35% | growth [12]: 25% | growth [13]: 43.8% | growth [14]: 66% | growth [15]: 56.5% | growth [16]: 38.8% | growth [17]: 62.3% | growth [18]: 75.4% | growth [19]: 20.7% | growth [20]: 77.8%

C#Cc1nc(C(=O)NCCCCCCC(=O)NO)cs1
growth [1]: -51.1% (active) | growth [2]: 5.86% (active) | growth [3]: -61% (active) | growth [4]: -71.8% (active) | growth [5]: -78.7% (active) | growth [6]: 2.01% (active) | growth [7]: -2.7% (active) | growth [8]: -80.1% (active) | growth [9]: 23% | growth [10]: 16.6% | growth [11]: 41.3% | growth [12]: 5.53% (active) | growth [13]: -65.2% (active) | growth [14]: 30.6% | growth [15]: 6.04% (active) | growth [16]: 14.3% | growth [17]: -55.9% (active) | growth [18]: -63.1% (active) | growth [19]: -84.6% (active) | growth [20]: -53.1% (active)

Cn1c(SCC(=O)c2ccc(F)cc2)nc2ccccc2c1=O
growth [1]: 98% | growth [2]: 76.4% | growth [3]: 109% | growth [4]: 91.7% | growth [5]: 108% | growth [6]: 99% | growth [7]: 97.9% | growth [8]: 98.2% | growth [9]: 107% | growth [10]: 95.8% | growth [11]: 104% | growth [12]: 101% | growth [13]: 91.1% | growth [14]: 96.9% | growth [15]: 95.3% | growth [16]: 94.8% | growth [18]: 82.2% | growth [19]: 96.3% | growth [20]: 105%

CCCCN1C(=O)/C(=c2\sc3n(c2=O)C2C(NN=3)N(CC)C(=O)N2CC)c2cccc(C)c21 (stereo unspecified)
growth [1]: 37.6% | growth [2]: 15% | growth [3]: 54.5% | growth [4]: 60% | growth [5]: 11.9% | growth [6]: 56.2% | growth [7]: 29.1% | growth [8]: -7.82% (active) | growth [9]: 89.4% | growth [10]: 27% | growth [11]: 14.9% | growth [12]: 16.5% | growth [13]: 14.1% | growth [14]: 39.4% | growth [15]: 39.1% | growth [16]: 34.4% | growth [18]: 38.7% | growth [19]: 42.4% | growth [20]: 68.2%

O=C(N/N=C\c1ccc([N+](=O)[O-])cc1)c1ccc2nc(-c3ccc(Br)cc3)[nH]c2c1
growth [1]: 28.2% | growth [2]: 2.69% (active) | growth [3]: 6.94% (active) | growth [4]: 62.4% | growth [5]: 11.5% | growth [6]: 44.7% | growth [7]: 25.1% | growth [8]: 28.2% | growth [9]: 18.2% | growth [10]: 3.52% (active) | growth [11]: 14.8% | growth [12]: -0.826% (active) | growth [13]: 56.4% | growth [14]: 41.6% | growth [15]: 4.44% (active) | growth [16]: 25% | growth [17]: 2.52% (active) | growth [18]: 31.4% | growth [19]: -52.9% (active) | growth [20]: 36.8%

CCOC(=O)c1ccc(NC2=C(Cl)C(=O)c3nc(C)ccc3C2=O)cc1
growth [1]: 91% | growth [2]: 7.29% (active) | growth [3]: 11.7% | growth [4]: 77.4% | growth [5]: 45.6% | growth [6]: 70.8% | growth [7]: 65% | growth [8]: 54.3% | growth [9]: 44.2% | growth [10]: 52.4% | growth [11]: -48.5% (active) | growth [12]: 71.5% | growth [13]: 70.1% | growth [14]: 68.1% | growth [15]: 63.8% | growth [16]: 48% | growth [18]: 55.5% | growth [19]: 0.747% (active) | growth [20]: 55.2%

CN1CCN(c2ccc(C(=O)/C=C/c3cc(F)cc(C(F)(F)F)c3)cc2)CC1
growth [1]: 49.6% | growth [2]: 11.1% | growth [3]: 91.7% | growth [4]: 72.9% | growth [5]: 70.5% | growth [6]: 82.8% | growth [7]: 88.6% | growth [8]: 59.5% | growth [9]: 91.1% | growth [10]: 92.2% | growth [11]: 27.5% | growth [12]: 15.9% | growth [13]: 59.9% | growth [14]: 81.7% | growth [15]: 51.4% | growth [16]: 60.2% | growth [18]: 82.8% | growth [19]: 7.73% (active) | growth [20]: 96.3%

CN1CCN(c2ccc(Nc3nc(NCCNC(=O)c4ccccc4)c4sccc4n3)cc2)CC1
growth [1]: 79.4% | growth [2]: 8.82% (active) | growth [3]: 30.6% | growth [4]: 54.3% | growth [5]: 33.8% | growth [6]: 64.6% | growth [7]: 76.9% | growth [8]: -75.4% (active) | growth [9]: 33.3% | growth [10]: 27.8% | growth [11]: 20.7% | growth [12]: 4.23% (active) | growth [13]: 81% | growth [15]: 18.3% | growth [16]: 61.8% | growth [17]: 21.3% | growth [18]: 53% | growth [19]: 5.15% (active) | growth [20]: 59.5%

Source: PubChem BioAssay (NCI)
